Assay [1] can be described thus: inhibitors of TNFa-induced NFkB p65 translocation, primary screen, imaging, HUVEC, MLSMR starter and 10KST1 sets (AID 438;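 active = inhibition above 20% together with a positive visual image hit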;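 also: compound added about 3h40 before a 20 min TNFalpha stimulation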;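 as to inhibition: signal is the nuclear over cytoplasmic p65 intensity ratio per well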). The following applies: HUVEC TNFa-induced p65 nuclear translocation; cell count: measured here: nuclei count (cytotoxicity indicator), at 2.08 µM; inhibition: at 2 µM, stronger effect = higher value, 0% TNFa-plus-vehicle, 100% no-TNFa wells.
Assay [2] is described as follows: reduction of polyQ htt aggregates in cells – imaging, exon1htt(103Q)mCFP cells, high-content imaging, primary screen (AID 483;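 active = visual image review flags a hit and inhibition of aggregation exceeds 20%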;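 also: compound exposure lasted 3 days before fixation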;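 as to nuclei count: percent of the per-plate median nuclei count of sample wells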). The conditions noted are these: exon1htt(103Q)mCFP cell line, aggregate imaging, at 2 µM; inhibition of aggregation: stronger effect = higher value; nuclei count: measured here: cell count, toxicity.
A short description of assay [3]: endothelial E-selectin expression blockers – imaging, HUVEC, immunofluorescence, MLSMR starter and 10KST1 sets, primary screen (AID 487;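 active = visually confirmed hit in the image check and inhibition above 20%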;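 as to inhibition: signal is fraction of cell area covered by stained E-selectin grains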;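 as to nuclei count: 100% = median nuclei count of all wells on the same plate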). The conditions noted are these: HUVEC TNFalpha-induced E-selectin immunofluorescence imaging, at 2 µM; inhibition: stronger effect = higher value; nuclei count: measured here: cell number, toxicity.
For assay [4], the target named is Voltage-gated potassium channel subunit beta-2 (Rattus norvegicus) (UniProt P62483). Put plainly: inhibitors of rat Kvbeta2 reductase activity – biochemical, NADPH fluorescence, primary screen (AID 622;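 active = fluorescence slope higher than the sample average by over 3 SD, cut at about -0.22 in these data, passing the limit was not always enough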;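 also: slope of raw intensity against log time taken from 70 to 1610 s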). The following applies: recombinant KvBeta, 4-cyanobenzaldehyde reduction, at 10 µM, stronger effect = higher value.
Voltage-gated potassium channel subunit beta-2 (Rattus norvegicus), sequence (P62483 whole entry, looked up): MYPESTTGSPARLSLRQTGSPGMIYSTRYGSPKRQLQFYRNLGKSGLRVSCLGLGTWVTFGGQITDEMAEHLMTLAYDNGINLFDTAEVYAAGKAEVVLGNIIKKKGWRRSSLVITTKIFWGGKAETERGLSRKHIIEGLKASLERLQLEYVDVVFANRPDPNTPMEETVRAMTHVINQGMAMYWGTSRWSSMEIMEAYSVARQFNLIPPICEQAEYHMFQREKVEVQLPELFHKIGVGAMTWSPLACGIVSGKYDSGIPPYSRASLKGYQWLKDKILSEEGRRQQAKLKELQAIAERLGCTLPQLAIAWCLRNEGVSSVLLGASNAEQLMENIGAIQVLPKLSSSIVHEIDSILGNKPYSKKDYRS
For assay [5] the target is unchanged. Put plainly: enhancers of rat Kvbeta2 NADPH turnover – biochemical, NADPH fluorescence, primary screen (AID 623;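 active = NADPH fluorescence slope more negative than the mean of all samples by about 3 SD, 99.7% confidence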;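 also: fluorescence intensity change per second fitted from 20 to 320 s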). The conditions noted are these: Recombinant KvBeta, NADPH fluorescence decrease slope, 10 min; at 10 µM; stronger effect = lower value.
Assay [6] concerns the target Alpha-2C adrenergic receptor (Homo sapiens) (UniProt P18825). Put plainly: compounds altering alpha2C-coupled GIRK flux – cell-based, HEK293 alpha2C/GIRK1/2, thallium flux, primary screen (AID 624).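 Also: slope of fluorescence ratio to pre-addition baseline per second over 15 to 24 s.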 The conditions noted are these: thallium flux BTC fluorescence, at 10 µM, actives lie on both sides.
Assay [7] in a line: blockers of RIG-like receptor reporter activation – cell-based, Sendai virus stimulus, luciferase, 10K MLSCN set, TLR/RLR signaling modifier project, primary screen (AID 602276;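 active = inhibition at or above 50% at 10 µM; inactive = inhibition below 50%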;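 also: firefly luciferase from ISG56 promoter only with Renilla not read in this screen; 0% = Sendai virus plus DMSO and 100% = medium plus DMSO without virus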). The conditions noted are these: HEK293 RL24 IRF3 luciferase reporter, at 10 µM, stronger effect = higher value. (In a reporter assay the amount or activity of a reporter protein is the signal.)
A short description of assay [8]: TLR3 IRF3 reporter activation blockers – cell-based, poly I:C stimulus, luciferase, 10K MLSCN set, primary screen (AID 602277;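 active = inhibition of the reporter signal at or above 50%; inactive = inhibition below 50%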). The conditions noted are these: HEK293-TLR3 RL24 IRF3 luciferase reporter, at 10 µM, stronger effect = higher value.

Each structure is given as a SMILES string. Activity calls are given as the source filed them.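 The calls were made as follows, unless noted: active = fluorescence slope after compound addition differing from the mean of all screened samples at 99.7% confidence, in either direction; inactive = the rest.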

Alpha-2C adrenergic receptor (Homo sapiens), sequence (P18825 whole entry, looked up): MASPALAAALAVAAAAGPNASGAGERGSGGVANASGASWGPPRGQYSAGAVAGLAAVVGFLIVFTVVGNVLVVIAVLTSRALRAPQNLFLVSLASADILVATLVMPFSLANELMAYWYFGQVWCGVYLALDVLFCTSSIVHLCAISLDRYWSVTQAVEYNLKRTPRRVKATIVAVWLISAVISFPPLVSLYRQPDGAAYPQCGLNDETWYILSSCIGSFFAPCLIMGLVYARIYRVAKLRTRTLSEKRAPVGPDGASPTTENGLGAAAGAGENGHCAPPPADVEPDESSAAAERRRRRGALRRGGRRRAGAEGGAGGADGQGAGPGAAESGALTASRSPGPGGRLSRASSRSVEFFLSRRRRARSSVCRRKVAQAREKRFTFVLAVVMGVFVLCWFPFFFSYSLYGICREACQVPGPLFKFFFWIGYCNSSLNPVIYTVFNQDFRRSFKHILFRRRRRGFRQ

For the compound `COc1ccc(NC(=O)CSc2nc3c(c(=O)n2-c2ccc(F)cc2)SCC3)c(OC)c1`, the cell count in assay [1] turned out to be 339. The inhibition was 0.6% (inactive) in assay [1], -407% (inactive) in assay [3], 19.4% (inactive) in assay [7] and 26.7% (inactive) in assay [8]. Further, the inhibition of aggregation in assay [2] was -14.2% (inactive). Further, the nuclei count in assay [2] came to 109%; in assay [3], 114%. Further, the fluorescence slope in assay [4] was -0.474 (inactive). The NADPH fluorescence slope in assay [5] was -1.7e-05 (inactive). Besides, in assay [6], the slope is 0.00491 (inactive).

In the case of `CCn1cc(C(=O)NCCC2=CCCCC2)c(=O)c2cc(S(=O)(=O)N(C)C)ccc21`, the cell count in assay [1] came out at 458. For the same compound, the inhibition is -6.1% (inactive) in assay [1], -45.7% (inactive) in assay [3], 3.13% (inactive) in assay [7] and 17.6% (inactive) in assay [8]. For the same compound, the inhibition of aggregation in assay [2] is 38.5% (active). Besides, the nuclei count came to 79% in assay [2] and 93.2% in assay [3]. Further, the fluorescence slope in assay [4] was -0.563 (inactive). Moreover, in assay [5], the NADPH fluorescence slope is -4.1e-05 (inactive). In addition, the slope in assay [6] is 0.00705 (inactive).

In the case of `O=S1(=O)C=C(Sc2nnc(-c3ccccc3)o2)c2ccccc21`, the cell count in assay [1] came to 237. For the same compound, the inhibition is 7.4% (inactive) in assay [1], -55.3% (inactive) in assay [3], 12.3% (inactive) in assay [7] and 66.1% (active) in assay [8]. In assay [2], the inhibition of aggregation is 0.8% (inactive). The values for the nuclei count in assay [2] and in assay [3] were 93.4% and 109%, respectively. For the same compound, the fluorescence slope in assay [4] is -0.479 (inactive). In addition, in assay [5], the NADPH fluorescence slope was -5.2e-05 (inactive). Also, the slope in assay [6] is 0.00503 (inactive).

Consider `COC(=O)Cn1c(CCS(=O)(=O)c2ccc(C)cc2)nc2ccccc21`, for which the cell count in assay [1] worked out at 503. Also, the inhibition is -41.8% (inactive) in assay [1], -69.5% (inactive) in assay [3], 17.1% (inactive) in assay [7] and 28.4% (inactive) in assay [8]. Further, the inhibition of aggregation in assay [2] was 6.7% (inactive). Besides, the nuclei count in assay [2] was 57.3%; in assay [3], 105%. Besides, the fluorescence slope in assay [4] is -0.498 (inactive). For the same compound, the NADPH fluorescence slope in assay [5] was -2.9e-05 (inactive). Besides, the slope in assay [6] is 0.00565 (inactive).

For `O=c1oc2c3c4c(cc2cc1-c1nc2ccccc2[nH]1)CCCN4CCC3`, the cell count in assay [1] stood at 451. Moreover, the inhibition was 5.9% (inactive) in assay [1], -25.7% (inactive) in assay [3], -24.1% (inactive) in assay [7] and -107% (inactive) in assay [8]. Moreover, the inhibition of aggregation in assay [2] was 94.7% [may fluoresce] (active). For the same compound, the figures for the nuclei count in assay [2] and in assay [3] were 112% and 121%, respectively. Further, in assay [4], the fluorescence slope was -0.308 (inactive). Besides, the NADPH fluorescence slope in assay [5] is 1.6e-05 (inactive). Further, in assay [6], the slope is 0.00239 (inactive).

`S=C(NCC1CCCO1)n1nnc2ccccc21` (centres undefined): the cell count in assay [1] was determined as 718. Besides, the inhibition is -5.9% (inactive) in assay [1], 52% (inactive) in assay [3], 12.9% (inactive) in assay [7] and 13.5% (inactive) in assay [8]. Besides, the inhibition of aggregation in assay [2] is -2.9% (inactive). Besides, the nuclei count was determined as 94.6% in assay [2] and 92.8% in assay [3]. The fluorescence slope in assay [4] is -0.399 (inactive). Moreover, the NADPH fluorescence slope in assay [5] is 4.6e-05 (inactive). In assay [6], the slope was 0.00794 (inactive).

In the case of `COc1ccccc1CC(=O)Nc1ccc(OC)c(OC)c1`, the cell count in assay [1] was found to be 330. For the same compound, the inhibition in assay [1] was -8.4% (inactive); in assay [3], -157% (inactive); in assay [7] it was 14.5% (inactive); in assay [8], 21.7% (inactive). The inhibition of aggregation in assay [2] was 17.1% (inactive). Moreover, the nuclei count was 102% in assay [2] and 118% in assay [3]. The fluorescence slope in assay [4] is -0.466 (inactive). Further, the NADPH fluorescence slope in assay [5] was -5.5e-05 (inactive). Also, in assay [6], the slope was 0.00704 (inactive).

Consider `CC1=C(C(=O)OC(C)C)C(C2CC=CCC2)NC(=O)N1` (centres undefined), for which, in assay [1], the cell count turned out to be 306. In addition, the inhibition in assay [1] is 2% (inactive); in assay [3], 35.9% (inactive); in assay [7] it was 0.205% (inactive); in assay [8], 9.1% (inactive). Further, the inhibition of aggregation in assay [2] was 17.1% (inactive). Moreover, the nuclei count was 93% in assay [2] and 98.9% in assay [3]. The fluorescence slope in assay [4] was -0.322 (inactive). Moreover, the NADPH fluorescence slope in assay [5] was 1.4e-05 (inactive). Further, the slope in assay [6] was 0.0059 (inactive).

For `CC(=O)c1c(OC(=O)c2ccco2)c2ccccc2n1C`, the cell count in assay [1] worked out at 386. Moreover, the inhibition in assay [1] is 1% (inactive); in assay [3], -81.6% (inactive); in assay [7] it was 12% (inactive); in assay [8] it was 1.24% (inactive). Further, the inhibition of aggregation in assay [2] was 15.7% (inactive). Also, the nuclei count was 72.8% in assay [2] and 101% in assay [3]. Also, in assay [4], the fluorescence slope was -0.367 (inactive). Moreover, the NADPH fluorescence slope in assay [5] is -1.2e-05 (inactive). Besides, the slope in assay [6] is 0.00641 (inactive).

What is called inhibition is the change of the read-out against control, counted positive when it falls.

For the origin of these results see PubChem BioAssay.
